Only some compounds are listed: those with a hit (about 8.3% of all), similar ones and a draw of the others.
HCV inh: inhibitors of hepatitis C virus infection; Huh7.5.1 HCVcc-Cre infection, luciferase reporter, 44 h; Potency, µM (series often up to 41.8 µM), inactives show at the top dose activity change, negative = inhibition, usual class: inhibitors; actives 3.4% (n = 340,000); AID 651820; further: potency means the concentration at half of the fitted maximal effect
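Infectious HCV cell culture screen: compound-treated cells (1,000/well, pre-plated 4 h) are infected with HCVcc-Cre at roughly 0.5 moi and grown 44 h. Infection is quantified by luciferase signal after 15 min substrate incubation at room temperature.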
Marburg entry inh: Marburg virus entry inhibition; Marburg virus pseudotyped entry inhibition, cell reporter; actives 1.8% (n = 300,000); Potency, µM (series often up to 37.8 µM), for inactives: at the top dose activity change, negative = inhibition, usual class: inhibitors; calls by dose curve; tested in HEK293 cells; further: potency means the concentration at half of the fitted maximal effect
Lassa entry inh: Lassa virus entry inhibition; actives 1.2% (n = 300,000); AID 540256; Potency, µM (titrated, usually from 37.9 µM), without a hit: at the highest dose activity change, negative = inhibition, hits mostly inhibitors; Lassa virus pseudotype entry inhibition, cell reporter; calls by dose curve; tested in HEK293 cells; further: potency means the concentration at half of the fitted maximal effect; nearly all actives have a fitted effect of over 50% in size
Giardia FBPA inh: blocks Giardia fructose-bisphosphate aldolase activity | A8B2U2 | purified Giardia FBPA | Potency, µM (doses to about 59.6 µM), for inactives: top-dose activity, negative = inhibition, hits mostly inhibitors | actives 0.71% (n = 290,000) | AID 2451; further: potency means the concentration at half of the fitted maximal effect; nearly all actives have a fitted effect of over 55% in size
Target sequence (A8B2U2 whole entry, looked up): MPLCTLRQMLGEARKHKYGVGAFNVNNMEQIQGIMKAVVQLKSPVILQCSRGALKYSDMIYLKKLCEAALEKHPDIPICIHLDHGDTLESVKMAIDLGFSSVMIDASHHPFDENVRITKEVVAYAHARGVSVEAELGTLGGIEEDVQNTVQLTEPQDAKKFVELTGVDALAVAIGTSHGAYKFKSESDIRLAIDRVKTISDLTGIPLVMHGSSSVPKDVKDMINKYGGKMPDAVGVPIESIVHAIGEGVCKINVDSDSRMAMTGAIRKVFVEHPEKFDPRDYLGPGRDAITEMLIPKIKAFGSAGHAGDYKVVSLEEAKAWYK
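40 nM FBPA preincubated 10 min at RT with compound (up to 57.5 uM final), then substrate plus GAPDH/TPI/NAD/arsenate coupling and diaphorase/resazurin added. Fluorescence read after 20 min at RT, 525/598 nm.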
HCMV antiviral: inhibitors of human cytomegalovirus | actives 4.5% (n = 410,000) | activity change, negative = inhibition, % at 57.5 µM | HFF cells, HCMV-luciferase reporter, 72 h; hits give low values; in the data active means activity change below about -60%; inconclusive means no clear call, values can overlap the other calls; inactive means above about -39%
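Compounds were evaluated in HFFs infected with an HCMV luciferase reporter virus (MOI 1 PFU/cell). Luciferase in lysates collected 72 h post infection served as the replication measure.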
FMDV antiviral: foot and mouth disease virus antiviral activity | actives 1.2% (n = 410,000) | FMDV antiviral cell-based qHTS | Potency, µM (doses to about 57.9 µM), inactives show at the top dose activity change, negative = inhibition, usual class: inhibitors; calls by dose curve; tested in HEK293T cells; further: read-out not given here; potency means the concentration at half of the fitted maximal effect; nearly all actives have a fitted effect of over 45% in size
The depositor's hits bear a star; ? = inconclusive; / = no result given; + = active, no number; [ ] = another dose, or the depositor's remark. Unless noted, the call rests on the fitted dose curve; in most records, active means well fitted curve in the direction sought with a large enough effect; inconclusive means small, poorly fitted or top-dose-only effect, or another doubt; inactive means no such curve, though single readings can be large; an effect the other way counts as inactive or inconclusive. On the % scale 0 is the no-effect control and ±100 the full control effect.

SMILES	HCV inh	Marburg entry inh	Lassa entry inh	Giardia FBPA inh	HCMV antiviral	FMDV antiviral
CC(=O)Nc1ccc(Nc2nc(C(F)(F)F)nc3c2nnn3Cc2ccccc2Cl)cc1	?	-28%[46.1 µM]	-5%[46.1 µM]	5%	-72*	?
Cc1cc(C)c(C#N)c(SCc2nnc(-c3ccccc3[N+](=O)[O-])o2)n1	?	?	?	-3%	-95*	15%
Cc1cc(C)n(-c2nnc(Nc3ccc(C)c(Cl)c3)c3ccccc23)n1	/	-4%[46.1 µM]	3%[46.1 µM]	/	-98*	0%
Cc1cccc(C(=O)Nc2ccccc2SCC2CSc3nc4ccccc4c(=O)n32)c1 (centres undefined)	-13%	0.89µM*	6.3µM*	5%	-75*	-24%
CC1CCN(c2ccc(/C=N/n3nnnc3N)cc2[N+](=O)[O-])CC1	3%	5%	?	0%	22	0%
c1ccc(COCCN2CCN(CCOCc3ccccc3)CC2)cc1	-21%	?	-3%	2%	-3	5%
O=C(Nc1nc(-c2ccncc2)cs1)c1ccco1	-1%	?	3%	-7%	47	0%
CN1/C(=C\C=C2/SC(=S)NC2=O)C(C)(C)c2ccccc21	?	/	/	-17%	-93*	?
COc1cc2c3cc1Oc1c(OC)c(OC)cc4c1[C@H](Cc1ccc(cc1)Oc1cc(ccc1O)C[C@H]3N(C)CC2)N(C)CC4	11µM*	/	/	/	-36	-4%
Clc1cccc(Cl)c1OCCCCN1CCCCC1	16%	/	/	?	38	-4%
COc1ccc(C(=O)Nc2nc(-c3ccc([N+](=O)[O-])cc3)c(-c3ccccc3)s2)cc1	6.3µM*	-5%	-26%	/	-18	?
COC(=O)[C@@]1(Cc2ccc(OC)cc2)[C@H]2c3cc(C(=O)N(C)C)n(Cc4ccc(C)o4)c3C[C@H]2CN1C(=O)c1ccccc1	/	/	/	-6%	/	/
CCc1noc2cc(-c3ccccc3)n(C)c(=O)c12	/	/	/	/	18	/
Clc1ccc(-c2ccc(CN3CCCCC3)o2)cc1	-25%	/	/	?	7	32%
CCn1c(CN2CCC(C)CC2)nc2cc(NC(=O)COc3ccc(Cl)c(C)c3)ccc21	/	?	?	/	?	18µM*
CNNC	/	/	/	11µM*	/	22%
CCOc1ccc(CC(=O)Nc2ccc3nc(N4CCCCC4)cc(C)c3c2)cc1OCC	/	/	?	/	38	-7%
CC(C)COc1ccc(N)cc1OCC(C)C	2.8µM*	17%[46.1 µM]	0%	-2%	-39	-6%
COc1cccc(-c2cc3c(Nc4cccc(NS(C)(=O)=O)c4)nccc3n2C)c1	/	/	/	/	-33	/
Oc1ccc(NCc2cccc(OCc3ccccc3)c2)cc1	14%	/	/	16µM*	-36	10%
CCOc1ccc2cc(-c3nnc(Nc4ccccc4F)s3)c(=O)oc2c1	/	/	22%[46.1 µM]	/	-19	29%
Cc1ccc(NNC(=O)c2ccno2)cc1C	?	-9%	?	-12%	0	-2%
O=C(Cc1ccccc1[N+](=O)[O-])c1ccccc1[N+](=O)[O-]	/	/	/	/	-14	/
CCOC(=O)Cc1csc(NC(=O)C2C3C=CC(C3)C2C(=O)O)n1 (centres undefined)	0%	7%[46.1 µM]	22%	2%	-101*	-3%
COc1ccc(OC)c(NC(=O)C(C)SCc2nc3sc(C)c(C)c3c(=O)[nH]2)c1 (centres undefined)	-9%	/	/	/	-10	-20%
COC(=O)C1=C(c2ccc(OCc3ccccc3)cc2)C[C@@H]2CC[C@H]1N2C(=O)NCc1ccccc1OC	/	/	/	/	-27	?
O=c1c2ccccc2sc2ccc(C#CC3(O)CCCCC3)cc12	?	/	/	/	-100*	45µM*
COC(=O)N1CCC2(CCN(Cc3nccs3)CC2)CC1	/	/	/	3%	/	-10%
O=C(NCCC1=CCCCC1)c1c(O)nc2sccn2c1=O	?	5%	-19%	/	/	10%
COc1ccc(N2CCN(c3nc(-c4cccs4)nc4ccccc34)CC2)cc1	11µM*	?	2%	-5%	?	?
